These results are taken from PubChem BioAssay (NCATS).

Structures are written as SMILES. Several values for one entry are separate records, joined by “and”; a condition that tells them apart may be missing. Identical values can stand only once. Inconclusive results are not listed. Activity calls are given as the source filed them. Unless noted, the call rests on the fitted dose curve; in most records, active means well fitted curve in the direction sought with a large enough effect; inconclusive means small, poorly fitted or top-dose-only effect, or another doubt; inactive means no such curve, though single readings can be large; an effect the other way counts as inactive or inconclusive.

The nature of experiment [1]: Cell Viability - SK-N-SH (AID 435; calls by dose curve;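 further: potency means the concentration at half of the fitted maximal effect; compound exposure lasted 40 h at 37 °C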). The settings on record: SK-N-SH neuroblastoma cell viability qHTS. Summed up:
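SK-N-SH neuroblastoma cells (1500/well) treated 40 h at 37 °C in complete medium; viability read as cellular ATP by CellTiter-Glo luminescence. Normalized to DMSO and 100 uM tamoxifen; AC50 from Hill fits of qHTS concentration-response.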
For orientation: qHTS replaces the single test concentration by a dilution series.

Experiment [2] is described as follows: Cell Viability - N2a (AID 540).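 Further: plate controls were DMSO alone for no effect and tamoxifen control for full effect; nearly all actives have a fitted effect of over 45% in size.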 The settings on record: N2a mouse neuroblastoma cell viability; activity change, negative = cytotoxicity: at 92.2 µM (top of the series). The method, boiled down: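 N2a mouse neuroblastoma, 1500 cells/well, 5 hr settle; compound 40 hr, 37 °C; CellTiter-Glo 20 min RT; luminescence; Hill-fit AC50.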
Experiment [3] can be described thus: Cell Viability - Renal Proximal Tubule (AID 545). Further: nearly all actives have a fitted effect of over 40% in size. The settings on record: renal proximal tubule cells viability; series mostly up to 91.7 µM. Summed up:
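Rat renal proximal tubule primary cells, 1000/well, exposed to compounds for 40 hr at 37 °C in complete medium; cellular ATP read by CellTiter-Glo luminescence. AC50 from concentration-response fitted with standard Hill equation.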

Experiment [4] in a line: Cellular Toxicity (caspase-3) Jurkat (AID 655).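 Further: cells exposed to compound for 16 h at 37 °C before reading.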 The settings on record: Jurkat caspase-3 activation, luminescence; caspase-3 activation: at 92.2 µM (top of the series), DMSO = 0%, tamoxifen = 100%. The method, boiled down:
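Jurkat cells (5000/well) in complete medium exposed 16 h at 37 C; caspase-3/7 activity read by Caspase-Glo luminescence after 20 min at room temperature. Normalized to DMSO and 100 uM tamoxifen; AC50 from Hill fits.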

Experiment [5] in a line: Cellular Toxicity (caspase-3) MRC-5 (AID 659). The settings on record: MRC-5 cells, luminescence, normalized: DMSO 0%, 10 µM staurosporine 100%; series mostly up to 91.7 µM. Summed up:
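Luminescent Caspase-Glo 3/7 read-out (1 h, room temperature) after a 16 h, 37 °C compound exposure of MRC-5 lung fibroblasts at 1500 cells/well. Concentration-response AC50 from Hill equation; 0% DMSO, 100% 10 uM staurosporine.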

The target in experiment [6] is Cytochrome P450 3A4 (Homo sapiens) (UniProt P08684). Nature of the experiment: qHTS Assay for Inhibitors and Substrates of Cytochrome P450 3A4 (AID 884). Further: nearly all actives have a fitted effect of over 50% in size. Further: potency means the concentration at half of the fitted maximal effect. The settings on record: recombinant CYP3A4, Luciferin-PPXE luminescence; series mostly up to 57.1 µM. The method, boiled down: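 Luminescent readout of luciferin produced by CYP3A4 (20 nM) dealkylation of Luciferin-PPXE, 25 uM (its KM). NADPH-driven reaction ran 60 min at RT after 10 min compound preincubation; data scaled to 57 uM ketoconazole as 100% inhibition.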
Sequence of Cytochrome P450 3A4 (Homo sapiens) (P08684 whole entry, looked up): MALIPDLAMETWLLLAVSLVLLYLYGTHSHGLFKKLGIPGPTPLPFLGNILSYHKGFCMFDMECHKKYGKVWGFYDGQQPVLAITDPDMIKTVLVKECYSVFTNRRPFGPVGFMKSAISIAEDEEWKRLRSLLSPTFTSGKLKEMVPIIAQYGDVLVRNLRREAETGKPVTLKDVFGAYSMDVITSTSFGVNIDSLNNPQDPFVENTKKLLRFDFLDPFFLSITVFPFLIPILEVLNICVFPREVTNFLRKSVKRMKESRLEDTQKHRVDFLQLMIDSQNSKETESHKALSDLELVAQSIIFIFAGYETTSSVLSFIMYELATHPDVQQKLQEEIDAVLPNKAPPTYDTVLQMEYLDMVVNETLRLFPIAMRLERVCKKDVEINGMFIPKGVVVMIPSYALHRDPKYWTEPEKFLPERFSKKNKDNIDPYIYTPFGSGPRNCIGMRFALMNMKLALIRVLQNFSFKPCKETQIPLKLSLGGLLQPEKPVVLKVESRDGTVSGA

The nature of experiment [7]: Cell Viability - LYMP2-001 (AID 921).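 Further: 0% = DMSO only and full inhibition = tetraoctylammonium bromide control wells; nearly all actives have a fitted effect of over 70% in size.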 The settings on record: LYMP2-001 lymphoblastoid cell viability; series mostly up to 92.2 µM. Summed up: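 Human lymphoblastoid LYMP2-001 cells, 2500 per well, in complete medium, treated 24 h at 37 C. Viability from cellular ATP by CellTiter-Glo luminescence; AC50 from Hill-equation fits of qHTS concentration-response.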
Experiment [8] in a line: MultiTox-Fluor Cytotoxicity Assay - LYMP1-002 - Dead Cells (AID 960).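 Further: 0% = DMSO and 100% = tetraoctylammonium bromide; nearly all actives have a fitted effect of over 60% in size.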 The settings on record: LYMP1-002 lymphoblastoid cells, dead-cell protease fluorescence; series mostly up to 46.1 µM. The method, boiled down: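 Readout: fluorescence at 485/520 from cell-impermeant bis-AAF-R110 cleaved by proteases leaking from damaged cells. LYMP1-002 lymphoblastoid line, 16 hr compound treatment at 37 C, concentration-response in qHTS format; Hill-equation AC50 values.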

A short description of experiment [9]: Cell Viability - LYMP2-005 (AID 967).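 Further: plate controls were DMSO only for no effect and 92 µM tetraoctylammonium bromide control for full effect.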 The settings on record: LYMP2-005 lymphoblastoid cell viability; series mostly up to 92.2 µM. Summed up: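 Human lymphoblastoid LYMP2-005 cells, 2,500 per well in complete medium, rested 5 h at 37C then compound-treated 24 h at 37C. Intracellular ATP read by CellTiter-Glo luminescence after 30 min at room temperature; AC50 from Hill-equation fits of concentration-response data.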

Experiment [10] is described as follows: Cell Viability - LYMP2-015 (AID 971).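 Further: 0% = DMSO only and full effect = 92 µM tetraoctylammonium bromide; nearly all actives have a fitted effect of over 55% in size.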 The settings on record: LYMP2-015 lymphoblastoid cell viability; series mostly up to 92.2 µM. Summed up: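 qHTS cytotoxicity: 2500 cells/well, 5 hr 37 C, compound 24 hr 37 C, CellTiter-Glo 30 min RT, luminescence. Loss of ATP = toxicity; AC50 via standard Hill fit.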
The nature of experiment [11]: Cell Viability - LYMP2-002 (AID 977).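 Further: compound exposure lasted 24 h at 37 °C; plate controls were DMSO only for no effect and 92 µM tetraoctylammonium bromide for full effect.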 The settings on record: LYMP2-002 lymphoblastoid cell viability, qHTS; series mostly up to 92.2 µM. Summed up: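 Human lymphoblastoid cells (2500/well) in complete medium were preincubated 5 hr at 37 C, then exposed to compounds for 24 hr at 37 C. Intracellular ATP was read by CellTiter-Glo luminescence; AC50 came from Hill-equation concentration-response fits.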

Experiment [12] in a line: Cell Viability - LYMP2-010 (AID 981). Further: on the % scale 0 is the no-effect control and ±100 the full control effect; nearly all actives have a fitted effect of over 55% in size. The settings on record: LYMP2-010 lymphoblastoid cell viability, qHTS; series mostly up to 92.2 µM. Summed up: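 qHTS cytotoxicity, 1536-well: 2500 cells/well, 5 hr settle, 24 hr compound at 37 C, CellTiter-Glo 30 min RT, luminescence read. Decrease in ATP = toxicity; AC50 via standard Hill equation. Positive control tetraoctylammonium bromide.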

Experiment [13] is described as follows: Cell Viability - LYMP2-020 (AID 986).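 Further: plate controls were DMSO only for no effect and tetraoctylammonium bromide at 92 µM for full effect; nearly all actives have a fitted effect of over 55% in size.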 The settings on record: series mostly up to 92.2 µM. Summed up:
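qHTS, 2500 cells/well; 5 hr then 24 hr compound exposure, 37 C; CellTiter-Glo luminescence after 30 min RT; ATP decrease taken as cytotoxicity; AC50 via Hill equation; tetraoctylammonium bromide positive control.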

Experiment [14] can be described thus: Cell Viability - LYMP2-022 (AID 987).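 Further: 0% = DMSO alone and full effect = tetraoctylammonium bromide at 92 µM; nearly all actives have a fitted effect of over 55% in size.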 The settings on record: LYMP2-022 lymphoblastoid cell viability; series mostly up to 92.2 µM. Summed up:
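Luminescent ATP read-out (CellTiter-Glo, 30 min, RT) after 24 hr, 37 C compound exposure of 2500 human lymphoblastoid cells/well in complete medium. Cytotoxicity taken as concentration-dependent ATP loss; AC50 from standard Hill equation.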

The nature of experiment [15]: qHTS assay for small molecule agonists of retinoid X receptor alpha signaling (AID 588544). The settings on record: HEK293T RXRa-UAS-bla, beta-lactamase reporter, 18 h; 530 nm emission.
In experiment [16] the target is Thyroid hormone receptor beta (Homo sapiens) (UniProt P10828). Nature of the experiment: qHTS assay for small molecule agonists of thyroid hormone receptor beta signaling (AID 588545; calls by dose curve;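 further: 0% = DMSO only and 100% = 10 nM T3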). The settings on record: TR-UAS-bla GripTite HEK 293, beta-lactamase ratio, agonist mode, 18 h; series mostly up to 76.7 µM. The method, boiled down:
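TR-UAS-bla-GripTite HEK 293 cells in medium with 2% charcoal/dextran FBS, 0.1 mM NEAA and 1 mM sodium pyruvate were treated with titrated compounds for 18 hrs at 37 C. Beta-lactamase reporter was read with CCF4 dye (ex 405, em 460/530 nm); EC50 from Hill fits.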

Experiment [17] can be described thus: qHTS assay for small molecule antagonists of retinoid X receptor alpha signaling (AID 588546; active means well fitted inhibition curve with a large enough effect in the signal ratio, with a control signal flat, not every such curve was filed as active; the % refers to the signal ratio;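 further: cells stimulated with 9-cis-retinoic acid as agonist; on the % scale 0 is the no-effect control and ±100 the full control effect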). The settings on record: HEK293T RXRa-UAS-bla, beta-lactamase ratio, antagonist mode; measured here: W530 green channel, cytotoxicity proxy. The method, boiled down: (§1)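 Beta-lactamase reporter inhibition, read as CCF4 fluorescence ratio (ex 405, em 460/530 nm) after 2 h at RT. HEK293T UAS-bla cells, 2500/well, were stimulated with 9-cis-RA at 500 or 100 nM final alongside test compound for 18 h at 37 C.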

In experiment [18] the target is Retinoic acid receptor RXR-alpha (Homo sapiens) (UniProt P19793). The description is as above. The settings on record: HEK293T RXRa-UAS-bla, beta-lactamase ratio, antagonist mode. The method, boiled down:
as §1

Experiment [19] deals with Thyroid hormone receptor beta (Homo sapiens) (UniProt P10828). Nature of the experiment: qHTS assay for small molecule antagonists of thyroid hormone receptor beta signaling (AID 588547; active means well fitted inhibition curve with a large enough effect in the signal ratio, with a control signal flat, not every such curve was filed as active; the % refers to the signal ratio;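 further: cells stimulated with 0.4 nM T3 agonist during compound exposure; on the % scale 0 is the no-effect control and ±100 the full control effect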). The settings on record: TR-UAS-bla HEK293, beta-lactamase ratio, antagonist mode, 18 h. The method, boiled down:
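Inhibition of T3-driven (0.4nM final) beta-lactamase reporter activity was measured over 0.59 nM to 92 uM compound after 18 h at 37 C. The cells were GripTite HEK293 TR-UAS-bla in charcoal/dextran-stripped serum, with CCF4 ratio read-out and IC50 from Hill fits.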

Experiment [20] has as its target Tumor necrosis factor (Homo sapiens) (UniProt P01375). In words: qHTS assay to identify small molecules that stimulate Tumor Necrosis Factor-alpha (TNF-alpha) secretion (AID 651757; active means well fitted curve in the direction sought with a large enough effect in the signal ratio; the % refers to the signal ratio; further: 0% is about no effect). The settings on record: Human cells, HTRF 665/615 ratio; series mostly up to 92.2 µM. The method, boiled down:
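THP-1 cells, 3000/well; compound 17 hrs, 37 C; add cryptate/XL665 anti-TNF-alpha antibody pair; 3 hr RT; TR-FRET (HTRF) read of secreted TNF-alpha. Quantitative HTS format.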

Sequence of Retinoic acid receptor RXR-alpha (Homo sapiens) (P19793 whole entry, looked up): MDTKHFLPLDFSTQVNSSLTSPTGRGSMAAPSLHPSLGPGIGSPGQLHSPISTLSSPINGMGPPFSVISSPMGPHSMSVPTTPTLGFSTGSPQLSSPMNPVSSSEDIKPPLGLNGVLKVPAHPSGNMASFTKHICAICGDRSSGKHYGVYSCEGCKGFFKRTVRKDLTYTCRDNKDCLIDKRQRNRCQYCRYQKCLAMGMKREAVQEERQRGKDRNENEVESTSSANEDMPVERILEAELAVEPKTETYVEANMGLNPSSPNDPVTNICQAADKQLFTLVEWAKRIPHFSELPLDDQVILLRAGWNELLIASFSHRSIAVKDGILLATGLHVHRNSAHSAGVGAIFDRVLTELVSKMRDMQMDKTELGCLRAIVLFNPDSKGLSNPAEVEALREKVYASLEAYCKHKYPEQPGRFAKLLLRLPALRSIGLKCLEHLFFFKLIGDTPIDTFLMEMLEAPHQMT
Sequence of Tumor necrosis factor (Homo sapiens) (P01375 whole entry, looked up): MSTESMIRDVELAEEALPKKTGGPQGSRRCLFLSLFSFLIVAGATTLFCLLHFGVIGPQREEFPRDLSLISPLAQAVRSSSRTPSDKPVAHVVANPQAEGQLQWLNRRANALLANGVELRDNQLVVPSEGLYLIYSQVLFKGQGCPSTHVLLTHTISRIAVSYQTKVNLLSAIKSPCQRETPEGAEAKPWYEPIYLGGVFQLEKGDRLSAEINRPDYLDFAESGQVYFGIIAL
Sequence of Thyroid hormone receptor beta (Homo sapiens) (P10828 whole entry, looked up): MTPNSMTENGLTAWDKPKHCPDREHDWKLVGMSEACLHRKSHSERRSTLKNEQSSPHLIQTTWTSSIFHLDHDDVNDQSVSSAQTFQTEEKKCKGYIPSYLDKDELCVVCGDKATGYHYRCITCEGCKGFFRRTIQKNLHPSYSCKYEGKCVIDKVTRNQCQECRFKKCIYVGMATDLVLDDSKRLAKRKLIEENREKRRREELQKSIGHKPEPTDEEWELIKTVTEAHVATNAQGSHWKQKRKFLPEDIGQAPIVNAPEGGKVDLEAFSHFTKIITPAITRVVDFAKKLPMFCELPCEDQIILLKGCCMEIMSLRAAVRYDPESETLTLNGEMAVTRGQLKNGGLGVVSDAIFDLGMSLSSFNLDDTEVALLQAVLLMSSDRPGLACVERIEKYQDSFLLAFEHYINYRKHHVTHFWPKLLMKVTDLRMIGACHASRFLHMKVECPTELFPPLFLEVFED

As to `C=CC(=O)OC`, in experiment [1], the Potency is > 92 µM (inactive). Besides, the Potency entry in [2], in [6], in experiment [7], in [8], in experiment [9] and in [10] was “inactive” each time. For the same compound, the Potency result in [11], in [12], in experiment [13], in experiment [14] and in [16] was “inactive” in each case. In addition, the call in experiment [3], in [5] and in experiment [20] was inactive. Further, in experiment [4], the caspase-3 activation is 0.227% (inactive). Moreover, the max response in experiment [15] was -10.9%; in experiment [17], -10.6%; in experiment [18], -3.6% (inactive). In addition, the activity change % (negative = inhibition) in experiment [19] was -6.86% (inactive).
Consider `Oc1cccc(Cl)c1Cl`, for which the Potency in [1] is > 92 µM (inactive). For the same compound, the Potency result in experiment [2], in experiment [6], in [7], in experiment [8], in [9] and in experiment [10] was “inactive” in each case. Besides, the Potency entry in experiment [11], in [12], in [13], in [14] and in experiment [16] was “inactive” each time. The result in experiment [3], in [5] and in experiment [20] was inactive. The caspase-3 activation in experiment [4] is 0.319% (inactive). Also, the max response is -10% in experiment [15], -4.72% in [17] and -5.77% (inactive) in experiment [18]. Further, the activity change % (negative = inhibition) in experiment [19] is 9.41% (inactive).
`Cc1cc(N=Nc2ccccc2C)ccc1N`: the figures for the Potency in experiment [1] and in experiment [6] were > 92 µM (inactive) and 5.01 µM (active), respectively. Moreover, the Potency entry in experiment [2], in [7], in experiment [9], in experiment [10], in experiment [11] and in [12] was “inactive” throughout. For the same compound, the Potency result in [13], in [14] and in [16] was “inactive” in each case. Also, in experiment [4], the caspase-3 activation was 2.76% (inactive). Further, in experiment [5], the call was inactive. For the same compound, the max response in experiment [17] is -7.48%; in [18], -17.1% (inactive). For the same compound, the activity change % (negative = inhibition) in experiment [19] was -2.95% (inactive) and 5.44% (inactive).
In the case of `O=C(O)C(Br)CBr` (stereo not drawn), the Potency in experiment [1] was > 92 µM (inactive). For the same compound, the Potency entry in experiment [2], in experiment [6], in experiment [7], in experiment [8], in [9] and in [10] was “inactive” each time. Further, the Potency entry in [12], in [13], in [14] and in experiment [16] was “inactive” each time. Further, the compound was classed as inactive in experiment [3], in experiment [5] and in [20]. The caspase-3 activation in experiment [4] is 1.63% (inactive). Further, in experiment [15], the max response came out at 10.3%. In experiment [19], the activity change % (negative = inhibition) was 10.8% (inactive).
